# According to article PMC7862700, “An all-to-all approach to the identification of sequence-specific readers for epigenetic DNA modifications on cytosine”:
# Legend:
# Assay in all cases: DAPPL (digital affinity profiling via proximity ligation, sequencing); 10 mM Tris-HCl pH 7.5, 50 mM NaCl, 1 mM DTT, 4% glycerol, room temperature, 30 min; GST-TFs on glutathione beads, 16-mer random dsDNA library, 0.1% formaldehyde crosslink after washing; high values mean tight binding
# Details in all cases: protein: recombinant; tags: N-terminal GST; dsDNA, one strand shown
# FLI1 = molecular target: T1, FLI1 (Homo sapiens, UniProt Q01543 1-452)
# T1 sequence: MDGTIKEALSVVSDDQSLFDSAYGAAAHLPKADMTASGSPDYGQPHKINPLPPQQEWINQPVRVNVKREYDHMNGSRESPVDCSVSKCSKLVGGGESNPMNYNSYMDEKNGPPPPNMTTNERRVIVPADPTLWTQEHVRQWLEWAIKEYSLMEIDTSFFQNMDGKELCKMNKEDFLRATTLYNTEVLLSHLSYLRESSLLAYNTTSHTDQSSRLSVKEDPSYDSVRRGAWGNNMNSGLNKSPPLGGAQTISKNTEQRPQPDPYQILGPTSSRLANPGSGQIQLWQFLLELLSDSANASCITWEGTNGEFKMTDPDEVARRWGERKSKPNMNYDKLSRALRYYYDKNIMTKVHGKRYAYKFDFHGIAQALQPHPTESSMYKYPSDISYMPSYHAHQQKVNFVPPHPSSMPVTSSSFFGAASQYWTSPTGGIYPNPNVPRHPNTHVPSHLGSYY
# Summary of the method: (§1)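 Yeast served to express human transcription factors as GST fusions, which were then captured on glutathione beads and labelled with DNA barcodes. Pooled with a tag-only sample, they were incubated with 200 nmole of a 16-mer random double-stranded DNA library for 30 min at room temperature in Tris/NaCl/DTT/glycerol buffer, washed, crosslinked with 0.1% formaldehyde, ligated by proximity, amplified by PCR and sequenced. Dividing each hexamer's read frequency for a factor by its frequency for the tag-only sample gives the binding signal.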
# ELK1 = molecular target: T2, ELK1 (Homo sapiens, UniProt P19419 1-428)
# T2 sequence: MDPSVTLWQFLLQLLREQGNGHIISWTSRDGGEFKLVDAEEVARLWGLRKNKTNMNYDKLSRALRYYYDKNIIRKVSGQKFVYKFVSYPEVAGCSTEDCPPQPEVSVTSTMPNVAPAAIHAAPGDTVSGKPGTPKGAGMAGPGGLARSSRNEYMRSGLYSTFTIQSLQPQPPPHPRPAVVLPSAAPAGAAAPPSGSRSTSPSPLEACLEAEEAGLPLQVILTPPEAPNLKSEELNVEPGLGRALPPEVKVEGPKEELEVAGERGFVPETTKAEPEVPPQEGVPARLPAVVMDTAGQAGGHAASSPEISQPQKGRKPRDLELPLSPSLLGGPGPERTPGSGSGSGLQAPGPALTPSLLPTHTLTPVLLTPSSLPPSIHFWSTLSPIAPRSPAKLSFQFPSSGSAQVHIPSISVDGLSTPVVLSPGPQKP
# Summary of the method: as §1
# GABPA = molecular target: T3, GABPA (Homo sapiens, UniProt Q06546 1-454)
# T3 sequence: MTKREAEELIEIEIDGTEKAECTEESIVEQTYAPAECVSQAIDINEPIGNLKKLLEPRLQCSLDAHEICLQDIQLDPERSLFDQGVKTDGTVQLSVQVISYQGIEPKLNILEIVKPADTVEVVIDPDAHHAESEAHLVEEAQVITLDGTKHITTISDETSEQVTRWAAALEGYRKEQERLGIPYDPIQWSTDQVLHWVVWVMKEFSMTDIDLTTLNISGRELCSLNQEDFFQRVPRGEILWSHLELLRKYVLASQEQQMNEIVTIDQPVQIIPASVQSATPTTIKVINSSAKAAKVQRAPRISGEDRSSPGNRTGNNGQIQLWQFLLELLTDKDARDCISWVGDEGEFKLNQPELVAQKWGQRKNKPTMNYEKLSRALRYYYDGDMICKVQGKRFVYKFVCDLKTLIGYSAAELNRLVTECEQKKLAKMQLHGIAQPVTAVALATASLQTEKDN
# Summary of the method: as §1
# ELF1 = ELF1 (Homo sapiens, UniProt P32519 1-619)
# ELF1, sequence (P32519 whole entry): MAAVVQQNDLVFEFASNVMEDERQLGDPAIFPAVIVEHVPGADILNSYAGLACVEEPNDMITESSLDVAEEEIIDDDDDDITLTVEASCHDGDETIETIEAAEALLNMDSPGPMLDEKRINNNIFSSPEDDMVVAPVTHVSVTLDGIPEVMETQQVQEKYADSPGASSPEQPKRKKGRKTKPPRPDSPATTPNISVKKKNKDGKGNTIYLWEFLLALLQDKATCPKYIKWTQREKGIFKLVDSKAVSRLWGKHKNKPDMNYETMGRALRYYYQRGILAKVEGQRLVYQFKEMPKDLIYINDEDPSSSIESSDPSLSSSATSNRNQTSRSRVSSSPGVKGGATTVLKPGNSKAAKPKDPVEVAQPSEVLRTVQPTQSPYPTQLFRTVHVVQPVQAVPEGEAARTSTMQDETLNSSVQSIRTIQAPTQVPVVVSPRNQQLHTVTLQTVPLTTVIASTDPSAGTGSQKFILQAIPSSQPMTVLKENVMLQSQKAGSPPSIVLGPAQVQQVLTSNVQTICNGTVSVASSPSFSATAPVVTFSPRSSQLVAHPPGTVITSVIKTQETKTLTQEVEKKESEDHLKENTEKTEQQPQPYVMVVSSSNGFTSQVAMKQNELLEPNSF
# Summary of the method: as §1
# EHF = molecular target: T4, EHF (Homo sapiens, UniProt Q9NZC4 1-300)
# T4 sequence: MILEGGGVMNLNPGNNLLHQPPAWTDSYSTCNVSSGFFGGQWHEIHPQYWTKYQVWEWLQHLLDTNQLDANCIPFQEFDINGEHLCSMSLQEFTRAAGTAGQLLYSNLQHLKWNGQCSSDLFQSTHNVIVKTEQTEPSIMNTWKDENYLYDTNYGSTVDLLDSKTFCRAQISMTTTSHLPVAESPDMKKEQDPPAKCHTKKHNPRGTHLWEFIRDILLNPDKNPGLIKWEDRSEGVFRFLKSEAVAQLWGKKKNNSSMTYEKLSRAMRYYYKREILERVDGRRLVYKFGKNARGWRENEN
# Summary of the method: as §1
# SPIB = SPIB (Homo sapiens, UniProt Q01892 1-262)
# SPIB, sequence (Q01892 whole entry): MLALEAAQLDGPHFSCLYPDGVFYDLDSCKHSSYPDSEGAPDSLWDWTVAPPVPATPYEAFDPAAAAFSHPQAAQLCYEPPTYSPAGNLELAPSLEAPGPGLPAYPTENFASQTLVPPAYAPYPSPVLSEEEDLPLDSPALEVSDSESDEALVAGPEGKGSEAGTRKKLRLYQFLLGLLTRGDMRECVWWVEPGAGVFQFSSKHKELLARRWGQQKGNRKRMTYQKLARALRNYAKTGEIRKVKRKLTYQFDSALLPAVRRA
# Summary of the method: as §1
# SPIC = molecular target: T5, SPIC (Homo sapiens, UniProt Q8N5J4 1-248)
# T5 sequence: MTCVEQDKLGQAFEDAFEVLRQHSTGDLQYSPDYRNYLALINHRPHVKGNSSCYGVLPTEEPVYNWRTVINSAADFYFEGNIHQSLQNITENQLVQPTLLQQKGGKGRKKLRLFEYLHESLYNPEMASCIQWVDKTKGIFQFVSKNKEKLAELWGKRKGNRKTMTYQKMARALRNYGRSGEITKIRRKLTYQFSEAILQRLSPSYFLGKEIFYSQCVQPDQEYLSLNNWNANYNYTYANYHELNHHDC
# Summary of the method: as §1
# ELK4 = molecular target: T6, ELK4 (Homo sapiens, UniProt P28324-2 1-405)
# T6 sequence: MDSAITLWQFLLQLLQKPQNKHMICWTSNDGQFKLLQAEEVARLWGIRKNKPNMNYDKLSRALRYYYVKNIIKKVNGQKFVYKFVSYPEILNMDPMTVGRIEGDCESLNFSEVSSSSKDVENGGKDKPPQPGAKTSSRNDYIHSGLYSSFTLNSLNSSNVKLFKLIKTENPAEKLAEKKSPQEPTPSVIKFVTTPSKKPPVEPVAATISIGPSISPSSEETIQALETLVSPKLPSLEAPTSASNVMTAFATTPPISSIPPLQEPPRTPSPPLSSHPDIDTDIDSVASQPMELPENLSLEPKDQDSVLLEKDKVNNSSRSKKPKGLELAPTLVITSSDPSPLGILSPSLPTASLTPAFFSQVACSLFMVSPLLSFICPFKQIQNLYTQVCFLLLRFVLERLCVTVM
# Summary of the method: as §1
# ETV1 = ETV1 (Homo sapiens, UniProt P50549 1-477)
# ETV1, sequence (P50549 whole entry): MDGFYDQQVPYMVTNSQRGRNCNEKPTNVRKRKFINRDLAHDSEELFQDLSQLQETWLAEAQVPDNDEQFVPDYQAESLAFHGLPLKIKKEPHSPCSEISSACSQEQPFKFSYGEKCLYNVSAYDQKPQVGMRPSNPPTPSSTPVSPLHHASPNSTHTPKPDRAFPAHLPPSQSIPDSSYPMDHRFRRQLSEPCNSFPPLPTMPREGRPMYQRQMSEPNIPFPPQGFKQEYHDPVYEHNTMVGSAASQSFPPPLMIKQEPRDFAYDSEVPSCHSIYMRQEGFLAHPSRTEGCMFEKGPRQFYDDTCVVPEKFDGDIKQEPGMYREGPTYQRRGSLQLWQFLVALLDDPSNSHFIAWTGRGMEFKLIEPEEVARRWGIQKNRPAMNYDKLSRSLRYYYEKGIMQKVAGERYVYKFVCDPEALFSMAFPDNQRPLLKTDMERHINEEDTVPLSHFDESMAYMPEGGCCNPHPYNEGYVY
# Summary of the method: as §1
# ETV3 = molecular target: T7, ETV3 (Homo sapiens, UniProt P41162-2 1-143)
# T7 sequence: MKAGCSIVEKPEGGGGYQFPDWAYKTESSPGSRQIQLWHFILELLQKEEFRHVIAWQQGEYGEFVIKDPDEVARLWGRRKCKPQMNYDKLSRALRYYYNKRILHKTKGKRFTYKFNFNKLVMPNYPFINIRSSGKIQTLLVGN
# Summary of the method: as §1
# ETV6 = ETV6 (Homo sapiens, UniProt P41212 1-452)
# ETV6, sequence (P41212 whole entry): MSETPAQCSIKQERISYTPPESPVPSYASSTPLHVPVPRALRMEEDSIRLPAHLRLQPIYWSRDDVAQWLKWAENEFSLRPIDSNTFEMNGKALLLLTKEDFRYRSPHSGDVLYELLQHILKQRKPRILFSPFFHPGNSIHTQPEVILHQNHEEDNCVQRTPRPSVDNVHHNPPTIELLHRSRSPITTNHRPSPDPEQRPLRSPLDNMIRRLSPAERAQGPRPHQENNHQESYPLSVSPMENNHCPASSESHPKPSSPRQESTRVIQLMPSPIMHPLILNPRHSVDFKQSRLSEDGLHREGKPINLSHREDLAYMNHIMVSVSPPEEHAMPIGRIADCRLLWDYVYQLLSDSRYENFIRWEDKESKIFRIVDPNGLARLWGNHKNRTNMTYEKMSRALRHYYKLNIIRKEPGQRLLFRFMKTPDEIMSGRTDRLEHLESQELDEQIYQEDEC
# Summary of the method: as §1
sequence,measurement,setting,value
TGAATC,binding signal,FLI1,"1.03 fold enrichment (6-mer frequency, TF over GST control)"
same,binding signal,ELK1,"1.01 fold enrichment (6-mer frequency, TF over GST control)"
same,binding signal,GABPA,"1.05 fold enrichment (6-mer frequency, TF over GST control)"
same,binding signal,ELF1,"1 fold enrichment (6-mer frequency, TF over GST control)"
same,binding signal,EHF,"1.04 fold enrichment (6-mer frequency, TF over GST control)"
same,binding signal,SPIB,"1.04 fold enrichment (6-mer frequency, TF over GST control)"
same,binding signal,SPIC,"1.01 fold enrichment (6-mer frequency, TF over GST control)"
same,binding signal,ELK4,"1.03 fold enrichment (6-mer frequency, TF over GST control)"
same,binding signal,ETV1,"1.01 fold enrichment (6-mer frequency, TF over GST control)"
same,binding signal,ETV3,"1.01 fold enrichment (6-mer frequency, TF over GST control)"
same,binding signal,ETV6,"1.01 fold enrichment (6-mer frequency, TF over GST control)"
